Data from PubChem BioAssay AID720553 (National Center for Advancing Translational Sciences (NCATS), 2013).
Among all 340,000 compounds or so, about 3,300 (0.97%) were called active. This is one part of a sample in which actives are shown more often than they occur. Values without a mark were called inactive.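 Rule for the calls: active = maximum activity change below -70%; inconclusive = maximum activity change from -70% to -50%; inactive = maximum activity change above -50%.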

Tested on: Potassium voltage-gated channel subfamily H member 2, brain isoform KCNH2 3.1 (human)
Test: qHTS for Inhibitors of KCHN2 3.1: Mutant qHTS
Details: U2OS KCNH2 3.1, thallium flux FluxOr; stronger effect = lower value
Summary of the method: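 We transduce U2OS cells with the mutant 3.1 virus, culture them overnight, load FluxOr with Red40 quencher for 45 min, then add stimulation buffer and read kinetically for 2 min to derive a normalized rate constant.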
% is set by controls: 0 for no effect and ±100 for the full control effect.

Structure (SMILES) | activity change
COCOCCn1cc(CN2CCS(=O)(=O)N(Cc3ccc(-c4ccc(OC)cc4)cc3)C(CC(C)C)C2=O)nn1 (centres undefined) | -1.8%
Cc1ccc(C(=O)Nc2ccccc2-c2ccccc2)cc1S(=O)(=O)Nc1ccccc1 | -81.2% (active)
O=C(CNC(=O)N1CC(=O)Nc2ccccc21)Nc1ccc(Br)cc1F | 2.32%
Cc1csc(SCC(=O)Nc2ccc(C)c(S(=O)(=O)N(C)C)c2)n1 | -4.71%
O=C(CN1CCN(CC(=O)Nc2ccc3c(c2)OCO3)CC1)Nc1ccc(F)cc1 | -109% (active)
CCOc1ccc(NC(=O)N2CCN(CC)CC2)cc1 | 10.1%
N#Cc1ccc(OCC(=O)Nc2nc(-c3ccccn3)cs2)cc1 | 6.83%
COCCCNC(=O)COc1cc(C)c(Cl)c(C)c1 | 30.5%
O=C(Nc1sc2c(c1C(=O)O)CCC2)c1ccccc1F | -113% (active)
Cc1ccc(NC(=O)c2ccco2)cc1 | 4.6%
Cc1nc(N2CCN(c3ccccn3)CC2)c2c(C)c(C(=O)Nc3ccc(F)c(Cl)c3)sc2n1 | -77.6% (active)
Cc1cccc(S(=O)(=O)N(C)C[C@H]2OCc3cnnn3CCCC(=O)N([C@@H](C)CO)C[C@H]2C)c1 | 36.2%
CNC(=O)NC(=O)C(C)N1CCN(C/C=C/c2ccccc2)CC1 (centres undefined) | -32.3%
CCOC(=O)c1c(NC(=O)COC(=O)c2ccc(S(=O)(=O)C(F)F)cc2)sc(C(=O)N(C)C)c1C | -12.2%
O=S1(=O)CCN(Cc2ccccc2)CC1 | -7.16%
COc1cc(-c2nnc(NC(=O)CS(=O)(=O)c3ccc(Cl)cc3)o2)cc(OC)c1OC | 3.81%
Cc1ccc(OCc2n[nH]c(=S)n2-c2ccccc2)cc1 | -4.15%
C[C@H](NC(=O)c1nc[nH]c1C(=O)NCC(=O)OC(C)(C)C)c1ccccc1 | -20.8%
C[C@@H]1CN([C@@H](C)CO)S(=O)(=O)c2ccc(-c3ccc(C(=O)N(C)C)cc3)cc2O[C@@H]1CN(C)Cc1ccccc1C(=O)O | -0.261%
O=C(O)C1=C(C(=O)O)C2CCC1C2 | 1.57%
O=S(=O)(Nc1ccccc1Br)c1cccs1 | 8.03%

Structure (SMILES) | activity change
O=C(NCCN1CCOCC1)c1ccc2c(c1)N(Cc1cccc(Cl)c1)C(=O)c1ccccc1S2(=O)=O | 17.1%
CCCn1c(N)c(C(=O)CSc2nnc(Cc3cccs3)n2C2CC2)c(=O)[nH]c1=O | 7.67%
CC(C)(C)C(=O)CN1C2=NCCN2c2ccccc21 | 7.56%
O=C(CCCN1C(=O)C2C3C=CC(C3)C2C1=O)N1CCN(c2ccccc2)CC1 (centres undefined) | 7.28%
C[C@@H]1CN([C@@H](C)CO)C(=O)CCCn2cc(nn2)CO[C@H]1CN(C)S(=O)(=O)c1ccc(-n2cccn2)cc1 | 7.17%
C[C@H]1CCC(=O)N([C@H](CSc2ccccc2)Cc2ccccc2)CC1 | 2.57%
Cc1ccc2[nH]c(=O)c(CN(CC3COCCO3)C(=O)Nc3ccccc3C)cc2c1 (centres undefined) | -106% (active)
O[C@H]1CN(Cc2cccs2)[C@@H](c2ccc(Cl)cc2)C[C@@H]1n1cc(C2CC2)nn1 | 1.17%
COc1ccc(S(=O)(=O)N(C)C)cc1NC(=O)COC(=O)c1n[nH]c2ccccc12 | 9.12%
CCC(C)(C)n1nnnc1C(c1ccccc1OC)N1CCSCC1 (centres undefined) | -86.1% (active)
Cc1ccc(C)c(NC(=O)c2ccc3nccnc3c2)c1 | 5.85%
COc1cc(C(=O)NC2CCN(Cc3ccccc3)CC2)cc(Cl)c1OC(C)C | -16.6%
CCOC(=O)c1cccc(NS(=O)(=O)c2c(C(=O)N3CCCCCC3)c(C)n(C)c2C)c1 | 0.277%
O=C(O)C(=Cc1ccc([N+](=O)[O-])cc1)CCc1ccccc1 | -2.12%
COC(=O)C[C@H]1C[C@@H]2c3cc(NC(=O)Nc4ccccc4)ccc3O[C@@H]2[C@@H](CO)O1 | 4.16%
C=CCn1c(SCC(=O)NC)nnc1C12CC3CC(CC(C3)C1)C2 | -75% (active)
COc1ccc(NC(=O)C[C@H]2C(=O)N(CCc3ccccc3)C[C@@H]2C)cc1 | 5.84%
COCCCn1c(C(=O)NC2CCCCC2)cc2c(=O)n3cccc(C)c3nc21 | 5.72%
Cc1ccc(OS(=O)Nc2cccc3nccnc23)cc1 (centres undefined) | -73.2% (active)
C=CCNC(=O)/C(=C\c1cccc([N+](=O)[O-])c1)NC(=O)c1ccccc1 | -8.85%
COc1ccc(Cl)cc1NC(=O)CN(C)C(=O)c1cn(-c2ccccc2)nc1-c1cccs1 | -9.77%

Structure (SMILES) | activity change
Cc1cc2oc(=O)cc(CN(C)Cc3ccc(OC(F)F)cc3)c2cc1Cl | -76% (active)
C[C@H]1CN([C@@H](C)CO)S(=O)(=O)c2ccc(Br)cc2O[C@H]1CN(C)C(=O)c1cnccn1 | 10.6%
C[C@H](CO)N1C[C@H](C)[C@H](CN(C)C(=O)Nc2ccc3c(c2)OCO3)Oc2ncc(Br)cc2C1=O | 12.1%
CCn1c(CNC(=O)c2ccccc2)nnc1SCC(=O)N1CCN(c2ccccc2)CC1 | -7.37%
Cc1ccc(S(=O)(=O)N2C[C@H]3C(=O)C[C@@H](c4cccc5ccccc45)N(S(=O)(=O)c4ccc(C)cc4)[C@H]3C[C@H]2c2ccc(Cl)cc2)cc1 | 5.42%
O=C(c1ccc(N2CCCC2=O)cc1)N1CCN(c2ccc(C(F)(F)F)cc2[N+](=O)[O-])CC1 | 6.83%
CC1(C)Cc2cccc(OCC(=O)NCc3ccccc3)c2O1 | 0.403%
COc1cccc(CC2(CO)CCCN(Cc3ccc(OC(F)F)cc3)C2)c1 (centres undefined) | -90.5% (active)
COC(=O)[C@@H](Cc1ccccc1)NC(=O)NCCc1ccccc1 | -9.89%
O=C(C[C@H]1C[C@@H]2c3cc(NC(=O)C4CCC4)ccc3O[C@@H]2[C@H](CO)O1)NC1CCCCC1 | -25.5%
COCOCCn1cc(CN2CCS(=O)(=O)N(Cc3ccc(-c4ccccc4)cc3)C(CC(C)C)C2=O)nn1 (centres undefined) | -28.9%
O=C(COC(=O)c1cncc(Br)c1)Nc1ccc(S(=O)(=O)N2CCOCC2)cc1 | -6.79%
CSCCC(NC(=O)COc1ccccc1)C(=O)OCCOc1ccc(Br)cc1 (centres undefined) | -21.4%
COc1ccc(C(=O)NCCn2nc(C)cc2C)cc1OC1CCN(C(C)=O)CC1 | 12.7%
CCCc1ccc(OCC(O)CN2CCN(C(=O)OCC)CC2)cc1 (centres undefined) | -6.68%
Cc1ccc([C@H]2C[C@H](O)[C@@H](n3cc(COC(=O)c4ccccc4)nn3)CN2CC2CCCCC2)cc1 | 1.72%
CCOC(=O)C1CCN(C(=O)c2ccc3c(=O)n4nc(Nc5ccccc5CC)sc4nc3c2)CC1 | -6.19%
COCCN(C(=O)COC(=O)Cc1cccc(OC)c1)c1c(N)n(Cc2ccccc2)c(=O)[nH]c1=O | 8.15%
CNC(=O)CSc1nnc(CCc2ccccc2)n1-c1ccccc1 | -7.79%
CSCCC(NC(=O)COc1ccccc1)C(=O)N1CCN(c2cccc(C(F)(F)F)c2)CC1 (centres undefined) | -70% (active)
Cn1c(=O)c(=O)n(C)c2cc(S(=O)(=O)CCC(=O)N3CCCCC3)ccc21 | -86.6% (active)

Structure (SMILES) | activity change
NS(=O)(=O)c1ccc(-c2ccc(/C=C3\SC(=O)NC3=O)o2)cc1 | 14.4%
Cc1cc(C)c2nc(N(CCN(C)C)C(=O)/C=C/c3cccs3)sc2c1 | -103% (active)
CCCCN(CCCC)C(=O)CCS(=O)(=O)c1ccc2c(c1)n(C)c(=O)c(=O)n2C | -1.58%
COc1ccc(CN2CCNC(=O)C2CC(=O)NCc2cn[nH]c2-c2ccccc2)c(F)c1 (centres undefined) | -3.5%
C[C@@H]1CN([C@@H](C)CO)C(=O)c2cc(NS(C)(=O)=O)ccc2O[C@@H](C)CCCCO[C@H]1CN(C)C(=O)Nc1ccc2c(c1)OCO2 | 11.4%
Fc1ccccc1/C=N/Nc1cc(N2CCCCC2)ncn1 | 11.8%
CCOC(=O)C1(CCOc2ccccc2)CCN(Cc2ccc(C#CCCO)cc2)CC1 | -7.38%
Cc1cc(-c2ccc(C)c(S(=O)(=O)Nc3ccc(S(N)(=O)=O)cc3)c2)on1 | 6.07%
Cc1cccc2sc(N(CCCN(C)C)C(=O)CCS(=O)(=O)c3ccccc3)nc12 | -7.9%
Cn1cc(CN2CCC(C(O)CCc3ccccc3)CC2)c(-c2ccccc2F)n1 (centres undefined) | -8.61%
CCOC(=O)C1(CCOc2ccccc2)CCN(Cc2cc(OC)cc(OC)c2)CC1 | -108% (active)
COc1cc(CN2CCC(n3nccc3NC(=O)CCCc3ccccc3)CC2)ccc1O | -32.8%
COc1ccc(-c2nn(-c3ccccc3)cc2CN2CCCO2)c(F)c1 | 4.37%
O=C(N/C(=C\c1ccc([N+](=O)[O-])cc1)C(=O)N1CCOCC1)c1cccc(Br)c1 | -83.4% (active)
CNC(=O)C[C@H]1C(=O)N(c2ccc(OC)cc2)C[C@@H]1Cc1ccccc1 | 6.56%
O=C1[C@H]2[C@@H](c3ccc(F)cc3)N3C(=O)N(c4ccc(C(F)(F)F)cc4)C(=O)[C@@]3(Cc3ccccc3)[C@H]2C(=O)N1C1CCCCC1 | -14.9%
N#CCSc1ccccc1NC(=O)CN1C(=O)NC(CCc2ccccc2)C1=O (centres undefined) | 0.381%
CCCCCCC(O)(CCN1CCCCC1)c1ccccc1 (centres undefined) | -21.6%
COC(=O)c1ccc(N2CCOCC2)c(NC(=O)c2ccc(Br)o2)c1 | -2.48%
COc1ccc(-c2ccc3[nH]c4c(c3c2)CCN2C[C@H]3[C@H](C)ON(C)[C@H]3C[C@@H]42)cc1 | -3.51%
CC(=O)Nc1ccc(NC(=O)CCCNC(=O)c2ccc(Cl)cc2)cc1 | 7.78%
